Source: PubChem BioAssay AID750 (Sanford-Burnham Center for Chemical Genomics, 2007)
The campaign covered roughly 86,000 compounds. About 140 (0.16%) were called active. Shown is part of a subset that was picked to be rich in actives. A number with no mark means an inactive call.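 The calls were made as follows: active = activation factor of at least 2 for MT1-MMP transcription at 10 µM; inactive = the rest.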

Experiment: MT1-MMP promoter reporter activation – cell-based, luciferase luminescence, primary screen (AID 750)
Conditions: HT1080 MT1-MMP promoter luciferase reporter, overnight, at 10 µM, hits give high values

SMILES	activation factor
O=C(NCCCN1CCCCC1)c1ccc2c(c1)NC(=O)C(N1CCOCC1)S2 (stereo not given)	1.1
OC(C#CCN1CCOCC1)(c1ccccc1)C1CCCCC1 (stereo not given)	1.1
COc1ccc(-c2oc(/N=C/N3CCCC3)c(C#N)c2-c2ccc(OC)cc2)cc1	1.1
Cn1c(SCC(=O)NC2CCCCC2)nnc1-c1cc2ccccc2o1	1.4
O=C(CSC1=Nc2ccccc2C2=NC(CC(=O)NCc3ccco3)C(=O)N12)NCc1ccco1 (stereo not given)	1.1
OC(CN1C2=NCCCN2c2ccccc21)c1ccc(Br)cc1 (stereo not given)	1.2
CCOc1ccc(NC(=O)CCS(=O)(=O)c2ccc3c(c2)CCCN3C(=O)CC)cc1	1.1
Cc1nn(C)cc1CNC(=O)Nc1ccc(Cl)cc1	1.7
CCN(CC)C(=O)CSc1nc2ccccc2n1CC(=O)N1CCN(c2ccccc2OC)CC1	1.1
CCOC(=O)Nc1sc(C(=O)N(C)C)c(C)c1C(=O)OCC	1
COC(=O)CSc1nc2c(c(C3CC=CCC3)c1C#N)CCC2 (stereo not given)	1
COc1ccc(N(CC(=O)NC2CCCCC2)C(=O)CNC(=O)c2ccco2)c(OC)c1	1.2
CCOc1cc(NC(=O)c2cnccn2)c(OCC)cc1NC(=O)c1ccc(C)cc1	1.3
COc1ccc(C2C(C(C)=O)=C(O)C(=O)N2Cc2cccnc2)cc1 (stereo not given)	1.2
COc1ccc(C(CC(=O)O)NC(=O)Cc2ccccc2)cc1 (stereo not given)	1.2
CC(Nc1nc(N2CCCC2)nc2ccccc12)c1ccccc1 (stereo not given)	1.1
O=C(CCn1c(SCC(=O)c2ccccc2)nc2ccccc2c1=O)NCc1ccc(F)cc1	1.1
Cn1nc(C(F)(F)F)c2cc(NC(=O)OCC(C)(C)C)sc21	1
CC(C)CNC(=O)CC(c1ccccc1)c1c(O)ccc2ccccc12 (stereo not given)	1
Cc1ccc(S(=O)(=O)NCC(=O)N(CC(=O)NC(C)(C)C)Cc2cccs2)cc1	1.1
Cc1ccc(S(=O)(=O)NC(=O)COc2ccccc2C)cc1	1.2
COC(=O)C1CCN(CC(N)=O)CC1	1.1
COc1ccc(C2=NOC3(CC(=O)N(c4ccc(C)cc4)C3=O)C2)cc1 (stereo not given)	1.2
CCCNC(=O)CN(Cc1ccccc1F)S(=O)(=O)c1ccc(C)cc1	1.3
COc1cc(C)c(C(C)C)cc1S(=O)(=O)n1ccnc1	1.2
O=C(N/N=C\c1cccc(Br)c1)c1ccccc1-n1cccc1	1.4
CCOC(=O)CN1C(=O)C(=O)c2cc(C)ccc21	1.1

SMILES	activation factor
Cc1cc(NC(=O)CN2CCCC(C)C2)n(-c2nc3ccccc3s2)n1 (stereo not given)	1.2
O=C(CN(c1ccccc1)S(=O)(=O)c1ccc(Cl)cc1)Nc1ccccc1C(=O)N1CCCC1	0.9
Cc1ccc(/C=N/NC(=O)C2=NNC(c3ccccc3)(c3ccccc3)C2)c(O)c1	1.1
CCCCCCSc1nsc(N)n1	1.4
COc1ccc(C(=O)Cc2cnn(-c3ccccc3)c2)c(O)c1	1.3
CC(C)C(OC(=O)c1cccs1)C(=O)NC1CCCCC1 (stereo not given)	1.3
O=S(=O)(c1ccc(Br)cc1)n1ccc2ccccc21	1.1
O=C1CCCc2nn(-c3ccccc3)nc21	1.5
Cc1cccc(-n2ncc3c(N4CCc5ccccc54)ncnc32)c1	1.5
NC(=O)c1ncc(C(F)(F)F)cc1Oc1ccc(F)cc1	1.1
COc1ccc(C)cc1NC(=O)CCS(=O)(=O)c1cccc2nonc12	1
CC(C)NC(=O)CSc1nnc(COc2ccccc2Cl)o1	1.1
Cc1ccccc1-n1nc(C)c2cc(C(=O)NC3CC3)sc21	1.1
S=C1NC(c2ccccc2)=NCN1c1ccc(Br)cc1	1.2
Cc1ccc(C(CC(=O)O)Nc2nc(N3CCCCC3)nc(N3CCCCC3)n2)cc1 (stereo not given)	2 (active)
Cc1ccc(S(=O)(=O)Nc2nc(C)cc(-n3nc(C)cc3C)n2)cc1	1
CC(C)CCSc1ncnc2c1oc1nc3c(cc12)COC(C)(C)C3	1.1
Cc1ccn(C(CC(=O)c2ccc(Br)cc2)C(=O)O)n1 (stereo not given)	1.1
O=C(NCCN1CCN(Cc2ccccc2)CC1)c1cc2c(=O)[nH]c3ccccc3c2s1	1
CNC(=S)N1N=C(c2ccccc2)CC1c1ccc(Br)cc1 (stereo not given)	1.3
COc1ccc(CNc2ccc3c(c2)CCC3)cc1OC	1.1
COC(=O)c1ccc(S(=O)(=O)N2CCC(c3nc4ccccc4o3)CC2)cc1	1.1
OC(COCCC12CC3CC(CC(C3)C1)C2)CN1CCCCC1 (stereo not given)	1.1
COc1ccccc1NC(=O)CSc1nnc(C)n1CC1CCCO1 (stereo not given)	1.1
CCOc1ccccc1NC(=O)c1cccnc1	1.3
CCOn1c(SC(C)C)nc2ccccc2c1=O	1.1
COc1ccc(Br)cc1CN1CCN(C(=O)c2cccc(OC)c2OC)CC1	1.1

SMILES	activation factor
CCCNC(=O)c1ccc(Cl)c(Cl)c1	1
Cc1ccc(C2=CSC3=NS(=O)(=O)CCN23)cc1C	1.1
Cn1c(Cc2cccc3ccccc23)nnc1SCC(=O)N1CCN(c2cccc(Cl)c2)CC1	1.1
CCCc1noc2c1/C(=N\O)CCC2	1.1
COc1ccccc1NC(=O)/C=C/C(N)=O	1.3
COc1ccc(C2=NOC3(CC(=O)N(c4ccc(Cl)cc4)C3=O)C2)c(OC)c1 (stereo not given)	1
O=C1/C(=C\Nc2ccccc2)CCN1c1ncccn1	1.9
CN(C)c1nc(N)nc(CSc2ccccn2)n1	1.1
CC1=CC(C)(C)NC(=S)N1c1ccccc1	1.1
CC1=NN(/C(=N\c2nnc(C)s2)Nc2ccccc2)[C@H](c2ccc(C)cc2)S1	1.1
OC(CN=c1sc2ccccc2n1CC(O)COc1ccccc1)COc1ccccc1 (stereo not given)	1.4
CC(C)CCNC(=O)CC1C(=O)N(Cc2ccccc2)C(C)c2nc3ccccc3n21 (stereo not given)	1
COc1ccc(CN(C(=O)CSc2nnc(-c3ccc(OC)c(OC)c3)o2)c2ccc(F)cc2)cc1	1.2
CCOC(=O)C1=C(C)NC(=O)NC1c1ccccc1 (stereo not given)	1.1
Cc1ccc(-c2csc(NC(=O)Cc3cccs3)n2)cc1C	1.3
c1ccc2[nH]c(NCCN3CCOCC3)nc2c1	1.1
COc1ccc(C(=O)Nc2ccc(S(=O)(=O)NC(C)C)cc2)cc1	1.1
Cc1cc(-c2ccccc2)nc(N2CCC(C(=O)NC34CC5CC(CC(C5)C3)C4)CC2)n1	1.3
CS(=O)(=O)N1CCN(c2cccc(Cl)n2)CC1	1.2
O=C(CN1C(=O)C2C3C=CC(C3)C2C1=O)Nc1nc(-c2ccccn2)cs1 (stereo not given)	1.2
Cc1ccc(C2(C(F)(F)F)N=C3Sc4cc(C)cc(C)c4N3C(=O)N2)cc1 (stereo not given)	1.1
Cc1nn(C(C)CC(=O)O)c(C)c1C (stereo not given)	1.2
CCOC(=O)c1[nH]c(C)c(C(=O)OCC(=O)N2c3ccccc3CC2C)c1C (stereo not given)	1
CC1CCC2(CC1)NC(=O)N(CC(=O)c1cccn1C)C2=O (stereo not given)	1.2
Cc1cccc(C(=O)N2CCCN(C(=O)c3cccc(C)c3)CC2)c1	1
CC1CC(C)CN(CC(=O)N2c3ccccc3CCc3ccccc32)C1 (stereo not given)	1.1
CCOCN(C(=O)Cn1c(C(C)O)nc2ccccc21)c1c(C)cccc1CC (stereo not given)	1.2

SMILES	activation factor
COc1ccccc1NC(=O)C1CCCN(c2cc(C)nc3ncnn23)C1 (stereo not given)	1.1
CCCNC(=O)NCc1ccc(N2CCCC2=O)cc1	1.1
O=C(OC1CCCCC1=O)c1cccc(S(=O)(=O)NCc2ccccc2)c1 (stereo not given)	1.2
Cc1ccc(OCC(=O)N2CCN(C(=O)c3cccnc3)CC2)cc1	1
O=C(NCCSCc1ccccc1)c1ccc(Cl)c(S(=O)(=O)N2CCOCC2)c1	1.1
Cc1ccc(S(=O)(=O)NCCN2CCOCC2)cc1C	1.1
Cc1ccc(-n2cc3ccc([N+](=O)[O-])cc3n2)cc1	0.9
COc1cccc(NC(=O)CN2CCN(c3nc(-c4cccc(OC)c4)cs3)CC2)c1	1.2
Cc1ccc(-n2nc3cc(C)c(NC(=O)c4cccnc4)cc3n2)cc1	1.5
Cc1cc(NC(=O)CSc2nnc(-c3ccc(Cl)s3)o2)no1	1.1
O=P(O)(CP(=O)(c1ccccc1)c1ccccc1)c1ccccc1O	1.2
COc1cc(OC)cc(-c2cc3nc(C4CCN(C(=O)OC(C)(C)C)CC4)cc(=O)n3[nH]2)c1	1.1
O=C1/C(=C/c2cccs2)CCc2ccccc21	1.8
Cc1ccc2c(c1)c1ncnc(N3CCc4ccccc4C3)c1n2C	2 (active)
CCOC(=O)c1ccccc1NS(=O)(=O)c1ccc(OC)cc1	1
Cc1ccc(SCC(=O)c2cc(C)c(OC(=S)N(C)C)c(C)c2)cc1	1.9
COc1ccc(C(=O)NN(C)c2nc(-c3ccccc3)cc(C)c2S(C)(=O)=O)cc1	1.1
CS(=O)(=O)N(CC(=O)N1CCN(Cc2ccccc2)CC1)c1ccc2c(c1)OCCO2	0.9
Cn1c(=N)n(CC(O)c2ccccc2)c2ccccc21 (stereo not given)	1.5
CC1(C(=O)NCCc2c[nH]c3ccccc23)C=CC2(CCCCC2)N1C(=O)c1ccccc1 (stereo not given)	1
Cc1ccc(N(Cc2ccc(C(=O)Nc3ccccc3C(=O)NCc3ccco3)cc2)S(C)(=O)=O)cc1C	1.1
CCOc1ccc(NC(=O)c2ccccc2NS(C)(=O)=O)cc1	1.3
COC(=O)c1ccc(NC(=O)Nc2ccc(C)cc2)cc1	1.6
CN(C)c1ccnc2sc3c(=O)n(-c4ccc(Cl)cc4)cnc3c12	1.5
